The text below walks through data of PubChem BioAssay (NCATS).

In test [1] the target is Lysosomal acid glucosylceramidase (Homo sapiens) (UniProt P04062). Nature of the test: Glucocerebrosidase-p2 (AID 348; in the data active = potency below about 10 µM; also: potency is read from the fitted curve at half-maximal effect). As to conditions: purified GBA, blue fluorogenic substrate, 40 min. Put shortly:
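Compounds titrated from 0.6 nM upwards against 0.2 nM enzyme in pH 5.9 citric acid/KH2PO4, taurocholate, tween-20; blue fluorogenic substrate 80 uM, 40 min room temperature, stopped and read Ex 365/Em 440 for AC50.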

The nature of test [2]: AP1 Signaling Pathway (AID 357).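 Also: ME-180 reporter cells stimulated with EGF at its EC50 level; % is scaled to controls: 0 for no effect and ±100 for the full control effect.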 The following applies: ME-180 AP-1-bla reporter, EGF-induced, beta-lactamase ratio, 5 h; at 7.69 µM (top of the series) unless noted. An outline of the steps: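 First, ME-180 AP-1-bla cells were cultured overnight at 37 °C in low-serum Opti-MEM. Next, titrated compounds with EC50 EGF were incubated 5 hours. Finally, CCF4 was added for 2.5 hours and the 460/530 nm ratio recorded.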

Test [3] addresses Cytochrome P450 1A2 (Homo sapiens) (UniProt P05177). Nature of the test: p450-cyp1a2 (AID 410; calls by dose curve; also: potency is read from the fitted curve at half-maximal effect;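 as to activity change, negative = inhibition: -100% = full effect of reference inhibitor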). The following applies: recombinant CYP1A2, luciferin-ME demethylation, luminescence; series mostly up to 57 µM. An outline of the steps: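 Luminescent readout of luciferin formed from Luciferin-ME by human CYP1A2; data normalized against complete inhibition by 57 uM furafylline. Enzyme 20nM, substrate 100uM at Km, 100mM KPO4 buffer, 60 min reaction at room temperature.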

Test [4] can be described thus: NFAT Signaling Pathway (AID 444).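 Also: carbachol stimulus at about its EC50 of 1 µM final; % is scaled to controls: 0 for no effect and ±100 for the full control effect.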 As to conditions: Jurkat NFAT-bla M1, carbachol, beta-lactamase ratio, 5 h; at 7.69 µM (top of the series) unless noted. An outline of the steps: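 Read-out: CCF4 FRET ratio (460 nm/530 nm) after 1 h RT dye loading, used for %activity and AC50 from titration series. Cells: Jurkat NFAT-β-lactamase/M1 line, treated with compound plus 1 uM carbachol for 5 h, 37 °C.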

Test [5] in a line: Stat Signaling Pathway (AID 446).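 Also: ME-180 cervical cancer cells given 40 pM IL-6 alongside compound; SIE-controlled beta-lactamase reporter measured as 460/530 nm FRET emission ratio; % is scaled to controls: 0 for no effect and ±100 for the full control effect.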 The following applies: ME-180 (cervical carcinoma) SIE beta-lactamase reporter, IL-6 stimulated, 5 h; at 7.69 µM (top of the series) unless noted. Put shortly:
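IL-6/STAT signaling read in ME-180 cells via an SIE beta-lactamase reporter. Stimulus was 40 pM IL-6 (its AC50) for 5 hrs, so both activation and inhibition register.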

For test [6], the target named is Glucocorticoid receptor (Homo sapiens) (UniProt P04150). Nature of the test: GR-EFC Redistribution (AID 451; calls by dose curve; also: potency is read from the fitted curve at half-maximal effect). The following applies: CHO-K1 GR-EFC translocation, beta-gal luminescence, 2 h. Put shortly: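 Translocation of GR-ED fusion to nuclear EA restores b-gal, read by luminescence after 1 h room-temperature detection. Engineered CHO-K1 biosensor cells, 1,000/well, exposed 2 h at 37 C to titrations up to 46 uM final.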
Sequence of Glucocorticoid receptor (Homo sapiens) (P04150 whole entry, looked up, the tested form may be a part): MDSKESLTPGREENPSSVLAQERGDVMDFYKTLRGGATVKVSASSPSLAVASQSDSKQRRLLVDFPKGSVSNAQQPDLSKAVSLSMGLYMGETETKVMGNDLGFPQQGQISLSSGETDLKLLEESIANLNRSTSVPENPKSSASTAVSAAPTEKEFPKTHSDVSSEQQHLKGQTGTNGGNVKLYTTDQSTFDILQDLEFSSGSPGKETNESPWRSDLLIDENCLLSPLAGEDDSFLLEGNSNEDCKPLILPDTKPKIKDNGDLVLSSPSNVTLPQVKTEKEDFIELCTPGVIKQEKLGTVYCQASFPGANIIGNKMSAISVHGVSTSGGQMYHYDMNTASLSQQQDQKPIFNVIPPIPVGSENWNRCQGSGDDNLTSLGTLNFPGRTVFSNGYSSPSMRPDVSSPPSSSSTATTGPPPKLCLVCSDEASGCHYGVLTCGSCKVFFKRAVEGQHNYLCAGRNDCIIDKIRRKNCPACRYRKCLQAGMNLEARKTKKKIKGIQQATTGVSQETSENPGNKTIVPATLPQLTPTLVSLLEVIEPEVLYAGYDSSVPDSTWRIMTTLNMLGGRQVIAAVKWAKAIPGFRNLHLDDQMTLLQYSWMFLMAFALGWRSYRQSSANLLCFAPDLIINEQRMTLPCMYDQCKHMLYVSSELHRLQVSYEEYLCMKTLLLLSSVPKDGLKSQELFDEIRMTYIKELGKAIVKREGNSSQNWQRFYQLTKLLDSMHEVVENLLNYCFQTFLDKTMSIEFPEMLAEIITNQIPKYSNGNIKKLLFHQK

Test [7] addresses Mitogen-activated protein kinase 10 (Mus musculus) (UniProt Q61831). The test can be described thus: JNK3 AlphaScreen Assay (AID 530).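 Also: kinase came from lysate of stimulated human HepG2 cells; signal reports phosphorylation of biotinylated GST-cJun 1-79 at Ser73 with 10 µM ATP; % is scaled to controls: 0 for no effect and ±100 for the full control effect.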 The following applies: JNK3 lysate, c-Jun phosphorylation; series mostly up to 57.1 µM. Put shortly: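 Compound titrations were preincubated 15 minutes at room temperature with substrate, antibody and pre-activated JNK3-containing HepG2 lysate. Reactions were started with 10 uM ATP and stopped with EDTA-containing bead buffer for AlphaScreen detection.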
(In general: In Alpha technology, singlet oxygen from a donor bead excites a nearby acceptor bead.)

Test [8] addresses 3',5'-cyclic-AMP phosphodiesterase 4B (Homo sapiens) (UniProt Q07343). Nature of the test: qHTS Assay for Inhibitors of PDE-IV (AID 607; active = well fitted activation curve with a large enough effect in the main read-out, with a control signal flat, not every such curve was filed as active; also: % of control where 0% means no effect). As to conditions: HEK293 ACTOne CNG channel cells, membrane potential fluorescence; series mostly up to 22.9 µM. An outline of the steps: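 Live HEK293 cells with a modified cyclic nucleotide-gated (CNG) channel report intracellular cAMP via membrane-potential dye fluorescence (ex 535/em 590 nm). Endogenous PDE-IV was targeted. Compounds were tested at up to 22.9 uM final; RO 20-1724 100 uM served as control.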

The target in test [9] is Cytochrome P450 3A4 (Homo sapiens) (UniProt P08684). Nature of the test: qHTS Assay for Activators of Cytochrome P450 3A4 (AID 885; active = well fitted curve in the direction sought with a large enough effect; an effect the other way counts as inactive or inconclusive; also: nearly all actives have a fitted effect of over 65% in size). As to conditions: recombinant CYP3A4, Luciferin-PPXE luminescence, 60 min; series mostly up to 57.1 µM. Put shortly:
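Quantitative HTS format: compounds preincubated with 20nM human CYP3A4 and Luciferin-PPXE substrate at KM, reaction started by NADPH regeneration, stopped after 60 min, luciferase luminescence read 20 min later.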
In general terms: Quantitative high-throughput screening tests each substance at several concentrations.

Test [10] in a line: qHTS Assay for Lipid Storage Modulators (AID 1519; calls by dose curve). As to conditions: Drosophila S3 cells, BODIPY lipid droplet/cell ratio, laser cytometry, cells loaded with oleic acid; for activity change, negative = inhibition: at 57.5 µM (top of the series). An outline of the steps:
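Cells seeded at 5,000 per well were treated with compounds over a concentration series and loaded with oleic acid (400 uM, as added). Lipid droplet fluorescence (488 nm excitation, 500-530 nm channel) was read by laser-scanning cytometry and normalized to 20 uM Triacsin C.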

The nature of test [11]: Primary qHTS for small molecule stabilizers of the endoplasmic reticulum resident proteome: Secreted ER Calcium Modulated Protein (SERCaMP) assay (AID 1508630; active = well fitted curve in the direction sought with a large enough effect; an effect the other way counts as inactive or inconclusive; also: % is scaled to controls: 0 for no effect and ±100 for the full control effect). As to conditions: SH-SY5Y GLuc-SERCaMP (Gaussia luciferase released on ER calcium loss) secretion, thapsigargin, luminescence; series mostly up to 38.4 µM. Put shortly:
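GLuc-SERCaMP-expressing SH-SY5Y cells, pretreated 16 h with compound, are challenged with thapsigargin to empty ER calcium stores; after 4 h, coelenterazine is added directly to the medium and luminescence is imaged.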

The target of test [12] is Cytochrome P450 3A4 (Homo sapiens) (UniProt P08684). Nature of the test: qHTS Assay for Inhibitors and Substrates of Cytochrome P450 3A4 (AID 884; active = well fitted curve in the direction sought with a large enough effect; an effect the other way counts as inactive or inconclusive; also: potency is read from the fitted curve at half-maximal effect; nearly all actives have a fitted effect of over 50% in size). The following applies: recombinant CYP3A4, Luciferin-PPXE luminescence; series mostly up to 57.1 µM. An outline of the steps:
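20 nM human CYP3A4 with 25 uM Luciferin-PPXE (at KM) in 200 mM KPO4, preincubated 10 min with compound; NADPH regeneration started a 60 min RT reaction. Luciferin detected by luminescence, normalized to 57 uM ketoconazole as full inhibition.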

Test [13] addresses Cytochrome P450 2C19 (Homo sapiens) (UniProt P33261). The test can be described thus: qHTS Assay for Inhibitors and Substrates of Cytochrome P450 2C19 (AID 899; active = well fitted curve in the direction sought with a large enough effect; an effect the other way counts as inactive or inconclusive; also: potency is read from the fitted curve at half-maximal effect; nearly all actives have a fitted effect of over 60% in size). The following applies: recombinant CYP2C19, luciferin-H EGE luminescence; series mostly up to 57.1 µM. Put shortly: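 5nM enzyme + 10uM Luciferin-H EGE (=KM), 50mM KPO4; cpd pin-transferred, 10 min 37C; NADPH regen, 60 min 37C; stopped w/ luciferin detection reagent, 20 min; luminescence. Normalized to 57uM ketoconazole (AC100).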

Where [14] appears, read: measured here: cell count channel max response.
The mark [15] stands for this setting: measured here: lipid channel max response.

SMILES strings stand for the structures. Records with an inconclusive call do not appear. Activity calls are given as the source filed them. Unless noted, calls follow the shape of the dose curve; as a rule, active = well fitted curve in either direction with a large enough effect (not every such curve was filed as active); inconclusive = small, poorly fitted or top-dose-only effect, or another doubt; inactive = flat fitted curve, though single readings scatter.

Sequence of Cytochrome P450 3A4 (Homo sapiens) (P08684 whole entry, looked up): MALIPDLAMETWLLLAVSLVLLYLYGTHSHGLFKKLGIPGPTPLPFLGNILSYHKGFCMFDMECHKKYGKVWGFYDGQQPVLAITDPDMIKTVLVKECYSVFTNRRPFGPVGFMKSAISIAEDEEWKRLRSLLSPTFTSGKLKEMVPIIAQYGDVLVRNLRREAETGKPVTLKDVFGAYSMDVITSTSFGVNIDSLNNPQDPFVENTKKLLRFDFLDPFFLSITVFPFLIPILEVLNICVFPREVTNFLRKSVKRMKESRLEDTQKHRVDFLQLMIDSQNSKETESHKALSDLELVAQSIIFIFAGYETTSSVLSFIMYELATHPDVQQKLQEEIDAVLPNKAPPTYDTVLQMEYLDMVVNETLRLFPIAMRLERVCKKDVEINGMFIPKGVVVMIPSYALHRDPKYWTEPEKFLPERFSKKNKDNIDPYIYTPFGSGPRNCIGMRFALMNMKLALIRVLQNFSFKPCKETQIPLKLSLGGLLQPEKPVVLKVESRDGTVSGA
Sequence of 3',5'-cyclic-AMP phosphodiesterase 4B (Homo sapiens) (Q07343 whole entry, looked up): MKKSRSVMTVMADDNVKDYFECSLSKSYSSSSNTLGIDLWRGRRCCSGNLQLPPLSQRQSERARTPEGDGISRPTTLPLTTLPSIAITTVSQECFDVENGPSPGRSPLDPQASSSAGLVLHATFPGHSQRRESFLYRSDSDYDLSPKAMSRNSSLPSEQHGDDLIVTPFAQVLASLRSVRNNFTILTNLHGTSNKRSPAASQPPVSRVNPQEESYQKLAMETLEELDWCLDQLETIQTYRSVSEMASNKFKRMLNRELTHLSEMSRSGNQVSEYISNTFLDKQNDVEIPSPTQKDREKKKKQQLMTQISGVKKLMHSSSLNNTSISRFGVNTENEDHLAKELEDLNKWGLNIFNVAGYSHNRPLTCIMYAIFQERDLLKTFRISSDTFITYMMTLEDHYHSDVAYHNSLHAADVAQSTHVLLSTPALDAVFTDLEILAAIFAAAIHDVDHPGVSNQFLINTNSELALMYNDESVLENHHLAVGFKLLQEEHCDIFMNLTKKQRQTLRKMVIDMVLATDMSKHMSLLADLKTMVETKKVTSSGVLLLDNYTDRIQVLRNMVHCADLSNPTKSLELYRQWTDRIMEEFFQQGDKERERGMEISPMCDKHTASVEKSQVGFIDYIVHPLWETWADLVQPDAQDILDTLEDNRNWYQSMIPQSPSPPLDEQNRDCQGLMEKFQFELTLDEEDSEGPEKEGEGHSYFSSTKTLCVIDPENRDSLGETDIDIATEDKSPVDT
Sequence of Cytochrome P450 1A2 (Homo sapiens) (P05177 whole entry, looked up): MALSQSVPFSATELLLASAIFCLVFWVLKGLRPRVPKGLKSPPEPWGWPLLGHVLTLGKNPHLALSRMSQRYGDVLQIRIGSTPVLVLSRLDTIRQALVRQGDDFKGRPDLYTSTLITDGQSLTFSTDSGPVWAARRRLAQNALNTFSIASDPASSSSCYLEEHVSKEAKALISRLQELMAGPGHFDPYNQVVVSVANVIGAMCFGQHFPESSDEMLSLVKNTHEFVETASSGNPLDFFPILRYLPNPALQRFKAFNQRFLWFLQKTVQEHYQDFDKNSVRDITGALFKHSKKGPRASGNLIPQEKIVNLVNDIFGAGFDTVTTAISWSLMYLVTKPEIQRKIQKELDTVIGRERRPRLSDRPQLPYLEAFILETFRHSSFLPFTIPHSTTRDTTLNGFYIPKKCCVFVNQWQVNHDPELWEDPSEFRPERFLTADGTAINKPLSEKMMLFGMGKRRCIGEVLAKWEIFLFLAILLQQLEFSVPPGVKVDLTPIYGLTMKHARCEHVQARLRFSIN
Sequence of Lysosomal acid glucosylceramidase (Homo sapiens) (P04062 whole entry, looked up): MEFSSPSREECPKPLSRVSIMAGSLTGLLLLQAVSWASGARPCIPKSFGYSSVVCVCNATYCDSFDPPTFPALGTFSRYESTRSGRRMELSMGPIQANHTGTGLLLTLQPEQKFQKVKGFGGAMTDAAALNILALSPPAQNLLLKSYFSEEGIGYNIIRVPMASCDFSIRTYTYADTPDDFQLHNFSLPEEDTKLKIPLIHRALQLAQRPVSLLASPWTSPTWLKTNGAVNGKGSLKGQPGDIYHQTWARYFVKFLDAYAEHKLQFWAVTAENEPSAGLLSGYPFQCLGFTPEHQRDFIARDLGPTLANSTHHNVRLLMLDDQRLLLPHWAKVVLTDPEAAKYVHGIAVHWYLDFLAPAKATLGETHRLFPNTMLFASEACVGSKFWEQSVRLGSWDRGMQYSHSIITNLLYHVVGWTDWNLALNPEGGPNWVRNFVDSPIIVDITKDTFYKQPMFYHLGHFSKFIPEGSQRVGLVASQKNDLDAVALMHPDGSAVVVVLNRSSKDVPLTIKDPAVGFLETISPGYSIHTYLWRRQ
Sequence of Cytochrome P450 2C19 (Homo sapiens) (P33261 whole entry, looked up): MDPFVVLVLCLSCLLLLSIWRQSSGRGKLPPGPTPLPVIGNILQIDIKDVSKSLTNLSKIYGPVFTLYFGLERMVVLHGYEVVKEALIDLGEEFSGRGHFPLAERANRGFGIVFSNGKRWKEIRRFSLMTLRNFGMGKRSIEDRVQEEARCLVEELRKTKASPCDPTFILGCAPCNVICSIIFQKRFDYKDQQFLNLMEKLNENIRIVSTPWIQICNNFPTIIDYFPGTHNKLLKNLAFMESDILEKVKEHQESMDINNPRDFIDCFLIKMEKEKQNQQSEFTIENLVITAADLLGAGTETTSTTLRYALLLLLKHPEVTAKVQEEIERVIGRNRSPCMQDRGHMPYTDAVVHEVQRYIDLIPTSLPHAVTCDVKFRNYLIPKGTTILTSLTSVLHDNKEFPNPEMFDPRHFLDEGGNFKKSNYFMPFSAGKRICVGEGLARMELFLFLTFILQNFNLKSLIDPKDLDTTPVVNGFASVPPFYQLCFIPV

For the molecule `O=C(c1cnccn1)N1CCC[C@@]2(CCN(c3ncccn3)C2)C1`, the Potency in [1] was > 11.4 µM (inactive); in test [6] it was > 46 µM (inactive). In addition, the activity change, negative = inhibition is -3.69% (inactive) in test [2], 7.98% (inactive) in test [4] and 5.72% (inactive) in test [10]. The Potency entry in [3], in test [8], in test [9] and in [11] was “inactive” throughout. Moreover, in test [5], the activity, negative = inhibition was -3.83% (inactive). The molecule was classed as inactive in test [7]. Besides, the max response amounted to 9.64% in [10] (setting [14]) and 19.5% in [10] (setting [15]).
Regarding `O=C(Nc1cccc(F)c1)N1CC[C@@]2(CCCN(C(=O)c3ccco3)C2)C1`, the Potency in test [1] was > 11.4 µM (inactive); in test [3], 25.1 µM (active); in [6], > 46 µM (inactive). For the same molecule, the activity change, negative = inhibition in test [2] is 1.78% (inactive); in [4], -0.255% (inactive); in test [10], 0.339% (inactive). Also, the activity, negative = inhibition in [5] was 8.88% (inactive). Besides, the molecule was classed as inactive in test [7]. Also, the Potency entry in test [8], in [9] and in test [11] was “inactive” each time. For the same molecule, the max response is -5.34% in test [10] (setting [14]) and -1.46% in test [10] (setting [15]).
Regarding `CS(=O)(=O)N1CCC[C@@]2(CCN(Cc3nccs3)C2)C1`, the Potency in [1] was > 11.4 µM (inactive); in test [6], > 46 µM (inactive). Further, the values for the activity change, negative = inhibition in test [2], in [4] and in test [10] were -5.88% (inactive), 5.31% (inactive) and 7.12% (inactive), respectively. The Potency result in test [3], in [8], in test [9] and in test [11] was “inactive” throughout. In test [5], the activity, negative = inhibition was 4.77% (inactive). For the same molecule, the outcome in [7] was inactive. Further, the max response in test [10] (setting [14]) worked out at 9.38%; in [10] (setting [15]), 20.5%.
For the molecule `CS(=O)(=O)N1CCC2(CCCN(C(=O)Nc3cccc(C#N)c3)C2)CC1`, the values for the Potency in test [1] and in [6] were > 11.4 µM (inactive) and > 46 µM (inactive), respectively. The values for the activity change, negative = inhibition in test [2], in test [4] and in [10] were 2.54% (inactive), 1.96% (inactive) and 6.12% (inactive), respectively. Moreover, the Potency result in test [3], in test [8], in [9] and in test [11] was “inactive” in each case. Also, the activity, negative = inhibition in [5] was 1.15% (inactive). Further, the result in test [7] was inactive. Besides, the max response turned out to be 14.7% in [10] (setting [14]) and 21% in [10] (setting [15]).
For `O=C(c1cccc(F)c1)N1CCC[C@@]2(CCN(Cc3nccs3)C2)C1`, the Potency was > 11.4 µM (inactive) in test [1]; 12.6 µM (active) in [3]; > 46 µM (inactive) in test [6]; 7.94 µM (active) in test [12]; 2.51 µM (active) in [13]. The activity change, negative = inhibition is 2.29% (inactive) in test [2], 7.56% (inactive) in test [4] and 3.24% (inactive) in test [10]. Also, the activity, negative = inhibition in test [5] was -0.114% (inactive). For the same molecule, in [7], the call was inactive. The Potency result in test [8], in test [9] and in test [11] was “inactive” each time. Also, the figures for the max response in test [10] (setting [14]) and in test [10] (setting [15]) were 16.4% and 22.4%, respectively.
For the molecule `COc1ccc(C(=O)N2CCC[C@@]3(CCN(C(=O)Nc4ccccc4)C3)C2)cc1`, the figures for the Potency in test [1], in test [3] and in [6] were > 11.4 µM (inactive), 15.8 µM (active) and > 46 µM (inactive), respectively. In addition, the activity change, negative = inhibition in test [2] was -19.4% (inactive); in test [4], 12.1% (inactive); in test [10] it was 10.7% (inactive). The activity, negative = inhibition in [5] is -4.43% (inactive). In addition, the call in test [7] was inactive. Besides, the Potency entry in test [8], in test [9] and in [11] was “inactive” each time. In addition, the max response in [10] (setting [14]) came to 8.67%; in test [10] (setting [15]) it was 24.1%.
